Measurements reported in PubChem BioAssay AID1159580 (chemical genetic matrix, 2015).
Hit rate of the full screen: of about 5,500 compounds, about 2,000 (36%) were called active. About 18% were inconclusive and are not listed. Cut-off read from the data, not from the text of the source: active = normalized growth mostly below about 0.91 (no sharp cut-off); inconclusive = no clear call, values can overlap the other calls; inactive = mostly above about 0.92. The list shows a part of the results.

Assay: chemical genetic growth profiling, strain panel (AID 1159580);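 note: tested at 20 µM; growth read once vehicle control cultures reached saturation at 30 °C; 1 = growth at the plate median or of vehicle wells; lower values mean less growth of the strain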
Conditions: growth OD

Measured: normalized growth

CCC(=O)O[C@H]1[C@H](O[C@@H]2[C@@H](C)[C@H](O[C@H]3C[C@@](C)(OC)[C@@H](O)[C@H](C)O3)[C@@H](C)C(=O)O[C@H](CC)[C@@](C)(O)[C@H](O)[C@@H](C)C(=O)[C@H](C)C[C@@]2(C)O)O[C@H](C)C[C@@H]1N(C)C
inactive: S. cerevisiae deletion strains, locus YJR066W, strain TOR1, active compounds read low 0.852 | S. cerevisiae deletion strains, locus YKL009W, strain mrt4, active compounds read low 0.932 | S. cerevisiae deletion strains, locus YKL068W, active compounds read low 1.04 | S. cerevisiae deletion strains, locus YKL085W, strain MDH1 (second series), active compounds read low 1 | S. cerevisiae deletion strains, locus YKL085W, strain MDH1, active compounds read low 1 | S. cerevisiae deletion strains, locus YKL160W, strain elf1, active compounds read low 0.924 | S. cerevisiae deletion strains, locus YKL190W, strain CNB1, active compounds read low 1.01 | S. cerevisiae deletion strains, locus YKR026C, strain gcn3, active compounds read low 1.03 | S. cerevisiae deletion strains, locus YKR091W, strain srl3, active compounds read low 1.02 | S. cerevisiae deletion strains, locus YLL026W, active compounds read low 0.942 | S. cerevisiae deletion strains, locus YLL041C, strain sdh2, active compounds read low 1 | S. cerevisiae deletion strains, locus YLR039C, strain RIC1, active compounds read low 0.865 | S. cerevisiae deletion strains, locus YLR058C, strain SHM2, active compounds read low 0.968 | S. cerevisiae deletion strains, locus YLR102C, strain apc9, active compounds read low 1.01 | S. cerevisiae deletion strains, locus YLR113W, strain HOG1, active compounds read low 1.02 | S. cerevisiae deletion strains, locus YLR262C, strain YPT6 (second series), active compounds read low 1.03 | S. cerevisiae deletion strains, locus YLR262C, strain YPT6, active compounds read low 0.882 | S. cerevisiae deletion strains, locus YLR268W, strain sec22, active compounds read low 0.988 | S. cerevisiae deletion strains, locus YLR330W, strain CHS5, active compounds read low 0.937 | S. cerevisiae deletion strains, locus YLR342W, strain FKS1 (second series), active compounds read low 1.05 | S. cerevisiae deletion strains, locus YLR342W, strain FKS1, active compounds read low 1.05 | S. cerevisiae deletion strains, locus YLR370C, strain arc18, active compounds read low 1 | S. cerevisiae deletion strains, locus YLR371W, strain rom2, active compounds read low 0.935 | S. cerevisiae deletion strains, locus YLR384C, strain iki3, active compounds read low 1.02 | S. cerevisiae deletion strains, locus YML016C, strain PPZ1, active compounds read low 1 | S. cerevisiae deletion strains, locus YML032C, strain rad52, active compounds read low 0.946 | S. cerevisiae deletion strains, locus YML124C, strain tub3, active compounds read low 1.02 | S. cerevisiae deletion strains, locus YMR058W, strain fet3, active compounds read low 0.961 | S. cerevisiae deletion strains, locus YMR078C, strain ctf18, active compounds read low 0.988 | S. cerevisiae deletion strains, locus YMR129W, active compounds read low 1 | S. cerevisiae deletion strains, locus YMR223W, strain ubp8, active compounds read low 0.982 | S. cerevisiae deletion strains, locus YMR231W, strain pep5, active compounds read low 0.984 | S. cerevisiae deletion strains, locus YMR263W, strain SAP30, active compounds read low 0.943 | S. cerevisiae deletion strains, locus YNL067W, strain RPL9B, active compounds read low 0.948 | S. cerevisiae deletion strains, locus YNL128W, strain TEP1, active compounds read low 0.985 | S. cerevisiae deletion strains, locus YNL183C, strain NPR1, active compounds read low 0.857 | S. cerevisiae deletion strains, locus YNL209W, strain ssb2, active compounds read low 0.992 | S. cerevisiae deletion strains, locus YNL250W, strain rad50, active compounds read low 1.03 | S. cerevisiae deletion strains, locus YNL271C, strain bni1, active compounds read low 1.01 | S. cerevisiae deletion strains, locus YNL298W, strain CLA4, active compounds read low 0.952 | S. cerevisiae deletion strains, locus YNL322C, strain KRE1 (second series), active compounds read low 0.943 | S. cerevisiae deletion strains, locus YNR049C, strain mso1, active compounds read low 1.01 | S. cerevisiae deletion strains, locus YNR052C, strain pop2, active compounds read low 1 | S. cerevisiae deletion strains, locus YOL006C, strain TOP1, active compounds read low 0.689 | S. cerevisiae deletion strains, locus YOL012C, strain htz1 0.653 | S. cerevisiae deletion strains, locus YOL147C, strain pex11, active compounds read low 0.977 | S. cerevisiae deletion strains, locus YOR061W, strain CKA2, active compounds read low 1.01 | S. cerevisiae deletion strains, locus YOR069W, strain VPS5, active compounds read low 1 | S. cerevisiae deletion strains, locus YOR070C, strain gyp1, active compounds read low 0.93 | S. cerevisiae deletion strains, locus YOR080W, strain dia2, active compounds read low 0.977 | S. cerevisiae deletion strains, locus YOR136W, strain idh2, active compounds read low 0.978 | S. cerevisiae deletion strains, locus YOR144C, strain elg1, active compounds read low 1.01 | S. cerevisiae deletion strains, locus YOR184W, strain ser1, active compounds read low 0.936 | S. cerevisiae deletion strains, locus YOR231W, strain MKK1, active compounds read low 0.879 | S. cerevisiae deletion strains, locus YOR265W, strain rbl2, active compounds read low 0.982 | S. cerevisiae deletion strains, locus YOR316C, strain cot1, active compounds read low 1.01 | S. cerevisiae deletion strains, locus YPL051W, strain arl3, active compounds read low 0.921 | S. cerevisiae deletion strains, locus YPL055C, strain LGE1, active compounds read low 0.894 | S. cerevisiae deletion strains, locus YPL106C, strain sse1, active compounds read low 1.06 | S. cerevisiae deletion strains, locus YPL256C, strain CLN2, active compounds read low 0.953 | S. cerevisiae deletion strains, locus YPR119W, strain clb2, active compounds read low 1.02 | S. cerevisiae deletion strains, locus YPR141C, strain kar3, active compounds read low 1.06 | S. cerevisiae deletion strains, locus YPR167C, strain met16, active compounds read low 0.994 | S. cerevisiae deletion strains, strain wtn01, active compounds read low 0.968 | S. cerevisiae strains, strain wild type, active compounds read low 0.974
active: S. cerevisiae deletion strains, locus YKR001C, strain vps1, active compounds read low 0.648 | S. cerevisiae deletion strains, locus YLL001W, strain dnm1, active compounds read low 0.87 | S. cerevisiae deletion strains, locus YLR027C, strain aat2, active compounds read low 0.893 | S. cerevisiae deletion strains, locus YLR221C, strain rsa3, active compounds read low 0.796 | S. cerevisiae deletion strains, locus YLR258W, strain gsy2, active compounds read low 0.902 | S. cerevisiae deletion strains, locus YLR320W, strain mms22, active compounds read low 0.596 | S. cerevisiae deletion strains, locus YLR357W, strain rsc2, active compounds read low 0.759 | S. cerevisiae deletion strains, locus YLR418C, strain cdc73, active compounds read low 0.615 | S. cerevisiae deletion strains, locus YML120C, strain ndi1, active compounds read low 0.905 | S. cerevisiae deletion strains, locus YMR125W, strain sto1, active compounds read low 0.765 | S. cerevisiae deletion strains, locus YMR205C, strain PFK2, active compounds read low 0.8 | S. cerevisiae deletion strains, locus YMR307W, strain GAS1, active compounds read low 0.463 | S. cerevisiae deletion strains, locus YNL071W, strain lat1, active compounds read low 0.309 | S. cerevisiae deletion strains, locus YNL233W, strain BNI4, active compounds read low 0.853 | S. cerevisiae deletion strains, locus YNL248C, strain rpa49, active compounds read low 0.776 | S. cerevisiae deletion strains, locus YNL307C, strain MCK1, active compounds read low 0.4 | S. cerevisiae deletion strains, locus YOR001W, strain rrp6, active compounds read low 0.861 | S. cerevisiae deletion strains, locus YOR083W, strain WHI5, active compounds read low 0.829 | S. cerevisiae deletion strains, locus YOR106W, strain vam3, active compounds read low 0.75 | S. cerevisiae deletion strains, locus YOR270C, strain vph1, active compounds read low 0.3 | S. cerevisiae deletion strains, locus YOR290C, strain snf2, active compounds read low 0.786 | S. cerevisiae deletion strains, locus YPL078C, strain atp4, active compounds read low 0.635 | S. cerevisiae deletion strains, locus YPL240C, strain hsp82, active compounds read low 0.904 | S. cerevisiae deletion strains, locus YPR163C, strain tif3, active compounds read low 0.829
